Inconclusive results are not listed. Activity calls are given as the source filed them. The call rests on the fitted dose curve; in most records, active means well fitted curve in the direction sought with a large enough effect; inconclusive means small, poorly fitted or top-dose-only effect, or another doubt; inactive means no such curve, though single readings can be large; an effect the other way counts as inactive or inconclusive.
How the values were obtained:
[1] = qHTS of pediatric cancer cell lines to identify multiple opportunities for drug repurposing: Primary screen for LAN-5 cells (AID 1347100); conditions: LAN-5 neuroblastoma viability, CellTiter-Glo luminescence, 48 h; series mostly up to 46 µM; further: potency means the concentration at half of the fitted maximal effect
Summary of the method: (§1)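 Viability after 48 h compound treatment at 37C, 500-1,000 cells/well, read as ATP luminescence with CellTiter-Glo. Primary screens used 11-point (MIPE, 0.78 nM-46 µM) or 8-point (NPC, 0.59 nM-46 µM) final concentrations; follow-up screens used 11-point dilutions.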

[2] = qHTS of pediatric cancer cell lines to identify multiple opportunities for drug repurposing: Primary screen for Rh18 cells (AID 1347102); conditions: Rh18 rhabdomyosarcoma viability, CellTiter-Glo luminescence, 48 h; series mostly up to 46 µM; further: nearly all actives have a fitted effect of over 65% in size; further: potency means the concentration at half of the fitted maximal effect
Summary of the method: as §1

[3] = qHTS of pediatric cancer cell lines to identify multiple opportunities for drug repurposing: Primary screen for OHS-50 cells (AID 1347103); conditions: OHS-50 osteosarcoma viability, CellTiter-Glo luminescence, 48 h; series mostly up to 57.3 µM; further: nearly all actives have a fitted effect of over 40% in size; further: potency means the concentration at half of the fitted maximal effect
Summary of the method: (§2)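 Cells (500-1,000/well) rested 5 h, then received compounds for 48 h; metabolically active cells were measured by CellTiter-Glo luminescence. Final concentrations spanned up to 46 µM (MIPE, 11-point) or 0.59 nM-46 µM (NPC, 8-point) in primary screens, 11-point in follow-ups.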

[4] = qHTS of pediatric cancer cell lines to identify multiple opportunities for drug repurposing: Primary screen for RD cells (AID 1347104); conditions: RD rhabdomyosarcoma viability, CellTiter-Glo luminescence, 48 h; series mostly up to 46 µM; further: nearly all actives have a fitted effect of over 55% in size; further: potency means the concentration at half of the fitted maximal effect
Summary of the method: (§3)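 Quantitative HTS format: each compound titrated (MIPE 11 points from 0.78 nM, NPC 8 points from 0.59 nM) onto cells plated 5 hours earlier. After 48 h at 37 degrees C, CellTiter-Glo luminescence was recorded.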

[5] = qHTS of pediatric cancer cell lines to identify multiple opportunities for drug repurposing: Primary screen for MG 63 (6-TG R) cells (AID 1347105); conditions: MG 63 (6-TG R) viability, CellTiter-Glo, 48 h; series mostly up to 46 µM; further: nearly all actives have a fitted effect of over 50% in size; further: potency means the concentration at half of the fitted maximal effect
Summary of the method: as §3

[6] = qHTS of pediatric cancer cell lines to identify multiple opportunities for drug repurposing: Primary screen for control Hh wild type fibroblast cells (AID 1347106); conditions: Hh wild-type fibroblast viability, CellTiter-Glo luminescence, 48 h; series mostly up to 46 µM; further: nearly all actives have a fitted effect of over 55% in size; further: potency means the concentration at half of the fitted maximal effect
Summary of the method: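 Cells (500-1,000/well) in growth media were settled 5 h at 37 degrees C, then given compounds for 48 h. Viability was read as CellTiter-Glo luminescence. Primary runs used MIPE at 11 points (0.78 nM-46 µM) and NPC at 8 points (0.59 nM-46 µM); follow-ups used 11 points.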

[7] = qHTS of pediatric cancer cell lines to identify multiple opportunities for drug repurposing: Primary screen for Rh30 cells (AID 1347107); conditions: Rh30 rhabdomyosarcoma viability, CellTiter-Glo luminescence, 48 h; series mostly up to 46 µM; further: nearly all actives have a fitted effect of over 75% in size; further: potency means the concentration at half of the fitted maximal effect
Summary of the method: as §1

[8] = qHTS of pediatric cancer cell lines to identify multiple opportunities for drug repurposing: Primary screen for Rh41 cells (AID 1347108); conditions: Rh41 rhabdomyosarcoma viability, CellTiter-Glo luminescence, 48 h; series mostly up to 46 µM; further: nearly all actives have a fitted effect of over 70% in size; further: potency means the concentration at half of the fitted maximal effect
Summary of the method: as §3

[9] = qHTS of pediatric cancer cell lines to identify multiple opportunities for drug repurposing: Confirmatory screen for NB1643 cells (AID 1347109); conditions: NB1643 neuroblastoma cell viability; series mostly up to 45.9 µM; further: nearly all actives have a fitted effect of over 45% in size; further: potency means the concentration at half of the fitted maximal effect
Summary of the method: as §1

[10] = qHTS of pediatric cancer cell lines to identify multiple opportunities for drug repurposing: Primary screen for BT-12 cells (AID 1347101); conditions: BT-12 viability, CellTiter-Glo luminescence, 48 h; series mostly up to 57.3 µM; further: nearly all actives have a fitted effect of over 25% in size
Summary of the method: as §2

Measured: Potency

C[N+](C)(C)CC(=O)O
inactive: [1] | [2] | [3] | [4] | [5] | [6] | [7] | [8]

O=C(NC1CCOCC1)c1ccc(-c2cc(-c3cn[nH]c3-c3ccccn3)ccn2)cc1
inactive: [1] | [2] | [3] | [4] | [5] | [6] | [7] | [8]

CN(C)CCC=C1c2ccccc2COc2ccc(CC(=O)O)cc21
inactive: [1] | [2] | [3] | [8]

C=C1C(=O)OC2C=C(C)CCC=C(C)CCC12 (configuration not stated)
inactive: [2] | [3] | [5] | [6]
active: [1] 23.5 µM

COc1cccc([C@@H](C)NCCCc2ccccc2Cl)c1
inactive: [1] | [2] | [3] | [4] | [7] | [8]

CC1(C)S[C@H]2[C@H](NC(=O)[C@@H](N)c3ccc(O)cc3)C(=O)N2[C@@H]1C(=O)O
active: [1] 3.72 µM | [2] 2.96 µM | [4] 2.96 µM | [5] 3.72 µM | [8] 3.72 µM
inactive: [6] | [9]

N#Cc1ccc(NC(=O)Nc2ccccc2Br)c2n[nH]nc12
inactive: [2] | [4] | [5] | [6] | [7] | [8]
active: [1] 26.4 µM | [3] 21.7 µM

O=c1c(-c2ccc(O)cc2)coc2cc(O)ccc12
inactive: [1] | [2] | [3] | [4] | [5] | [6] | [7] | [8]

Cc1[nH]c(C=C2C(=O)Nc3ccc(S(=O)(=O)Cc4c(Cl)cccc4Cl)cc32)c(C)c1C(=O)N1CCC[C@H]1CN1CCCC1
active: [1] 14.8 µM | [2] 14.8 µM | [3] 30.6 µM | [4] 18.7 µM | [5] 23.5 µM | [8] 18.7 µM | [9] 11.7 µM
inactive: [6]

COc1ccc(-c2coc3cc(O)cc(O)c3c2=O)cc1
inactive: [1] | [2] | [4] | [5] | [6] | [7] | [8]

CCOc1ccc(Nc2nc(-c3c(C)nc4ccccn34)cs2)cc1
active: [1] 0.001 µM | [3] 0.0039 µM
inactive: [2] | [4] | [5] | [6] | [7] | [8]

CC(=O)N(C)C1(c2ccccc2)CCN(CCC[C@]2(c3ccc(Cl)c(Cl)c3)CCCN(C(=O)c3ccccc3)C2)CC1
active: [1] 23.5 µM | [2] 26.4 µM | [3] 24.3 µM | [4] 18.7 µM | [8] 18.7 µM

CO[C@@H](C(=O)N1Cc2[nH]nc(NC(=O)c3ccc(N4CCN(C)CC4)cc3)c2C1)c1ccccc1
inactive: [7]
active: [1] 0.0372 µM | [2] 0.935 µM | [4] 5.26 µM | [5] 1.48 µM | [6] 9.35 µM | [8] 0.469 µM

C[C@H](NC(=O)c1sccc1OCc1ccc(Cl)cc1)c1ccccc1
inactive: [1] | [2] | [6]
active: [3] 12.2 µM | [4] 29.6 µM | [7] 18.7 µM | [8] 16.6 µM

CC(C)C[C@H](CC(=O)O)C(=O)N[C@@H](Cc1c[nH]c2ccccc12)C(=O)N[C@@H](C)c1ccccc1
inactive: [2] | [4] | [5] | [7] | [8]
active: [1] 2.64 µM

CC1(C)O[C@H]2C[C@@H]3[C@H]4CCC5=CC(=O)C=C[C@]5(C)[C@@]4(F)[C@@H](O)C[C@]3(C)[C@]2(C(=O)CO)O1
inactive: [2] | [4] | [5] | [6] | [7] | [8] | [9]
active: [1] 7.43 µM

Cc1ccc([C@@H]2O[C@H](CO)[C@@H](O)[C@H](O)[C@@H]2O)cc1Cc1ccc(-c2ccc(F)cc2)s1
inactive: [1] | [2] | [5] | [6]
active: [3] 34.3 µM

NC[C@@H]1O[C@@H](O[C@H]2[C@@H](O)[C@H](O[C@@H]3[C@@H](O)[C@@H](N)C[C@H](N)[C@H]3O[C@H]3O[C@H](CN)[C@@H](O)[C@@H](O)[C@H]3N)O[C@H]2CO)[C@H](N)[C@@H](O)[C@@H]1O
inactive: [1] | [2] | [3] | [4] | [5] | [6] | [7] | [8]

CC(C)OC(=O)C(C)(C)Oc1ccc(C(=O)c2ccc(Cl)cc2)cc1
inactive: [1] | [2] | [4] | [5] | [6] | [7] | [8]

Nc1ncnc2ccccc12
inactive: [1] | [2] | [3] | [4] | [5] | [7]
active: [8] 23.5 µM

Cc1cccc(C)c1OCC(C)N (configuration not stated)
inactive: [1] | [2] | [3] | [4] | [5] | [7] | [8]

CC[C@@H]1C=C(C)C[C@H](C)C[C@H](OC)[C@H]2O[C@@](O)(C(=O)C(=O)N3CCCC[C@@H]3C(=O)O[C@H](C(C)=C[C@@H]3CC[C@H](Cl)[C@H](OC)C3)[C@H](C)[C@@H](O)CC1=O)[C@H](C)C[C@H]2OC
active: [1] 11.8 µM | [3] 8.63 µM
inactive: [5] | [6] | [7]

CN1CCN(CCOc2cc(OC3CCOCC3)c3c(Nc4c(Cl)ccc5c4OCO5)ncnc3c2)CC1
inactive: [6]
active: [1] 18.7 µM | [3] 17.2 µM | [4] 20.9 µM

CC1CCC(C(=O)N(c2cc(C#CC(C)(C)C)sc2C(=O)O)C2CCC(O)CC2)CC1 (configuration not stated)
inactive: [1] | [2] | [5] | [6]

O=c1c(O)c(-c2ccc(O)cc2)oc2cc(O)cc(O)c12
active: [1] 6.62 µM
inactive: [5] | [6]

NC(CO)(CO)CCc1ccc(Sc2cccc(OCc3ccccc3)c2)cc1Cl
inactive: [7]
active: [1] 4.18 µM | [3] 27.3 µM | [4] 33.2 µM | [5] 29.6 µM

CO[C@H]1C[C@@H]2CC[C@@H](C)[C@@](O)(O2)C(=O)C(=O)N2CCCC[C@@H]2C(=O)O[C@H]([C@H](C)C[C@@H]2CC[C@H](OC(=O)C(C)(CO)CO)[C@H](OC)C2)CC(=O)[C@H](C)C=C(C)[C@@H](O)[C@@H](OC)C(=O)[C@H](C)C[C@H](C)C=CC=CC=C1C
inactive: [6]
active: [1] 20.9 µM | [2] 29.6 µM | [8] 14.8 µM

Clc1ccc(Cn2c(CN3CCCC3)nc3ccccc32)cc1
inactive: [1] | [4] | [5] | [6] | [7]

O=C(O)C(O)Cc1ccc(O)c(O)c1 (configuration not stated)
inactive: [10] | [2] | [3] | [4] | [5] | [6] | [7] | [8]

Cc1ccn(-c2ccc(-c3ncco3)cc2)c(=O)c1-c1ccc2nc(N)ncc2c1
inactive: [1] | [6] | [7] | [8]
active: [3] 2.73 µM

— PubChem BioAssay (NCATS)
